# Paper PMC4552634, “A New Set of Chemical Starting Points with Plasmodium falciparum Transmission-Blocking Potential for Antimalarial Drug Discovery” (PLoS ONE, 2015)
# Hit rate of the full screen: of about 13,000 compounds, about 3,200 (25%) showed an effect of 50% or more. This is one part of the list.
# Test system: P. falciparum stage V gametocytes
# Parameters: BacTiter-Glo ATP luminescence viability of purified stage V gametocytes in 384-well plates, per cent inhibition versus DMSO
# Conditions: 48 h, 5 µM; inhibitor
row,Structure (SMILES),% Inhibition
1,CN(c1ncc(-c2cccc(CNCc3ccccc3O)c2)cn1)C1CCCCC1 [TCMDC-133137],-20.17%
2,O=C(Nc1ccc(Br)cc1)N(CCN1CCOCC1)CC(O)COc1ccc(Cl)c(F)c1 (centres unmarked) [TCMDC-141493],-10.57%
3,CCOc1cccc(C(=O)Nc2cccc(CN3CCCN(Cc4cccc(O)c4)CC3)c2)c1 [TCMDC-141861],-4.748%
4,CCCc1cc(=O)[nH]c(-n2nc(C)cc2NC(=O)CC(c2ccccc2)c2ccccc2)n1 [TCMDC-124940],43.65%
5,CCN(CC)CCN(CCCc1ccc(-c2ccc(C(F)(F)F)cc2)cc1)C(=O)Cn1c(CCc2cccc(F)c2F)nc(=O)c2ccccc21 [TCMDC-141253],67.3%
6,O=C1OC2(CN1CC1CCN(Cc3ccc(O)cc3Cl)C1)c1ccccc1-c1ccccc12 (stereo not drawn) [TCMDC-136313],14.23%
7,COCCn1ccc2c3c(N)nc(N)nc3ccc21 [TCMDC-137263],12.7%
8,O=C(/C=C/c1ccc(Cl)c(Cl)c1)NCCCCCN1CCC(C(=O)Nc2ccc(Cl)cc2)CC1 [TCMDC-136116],-21.25%
9,COc1ccc2nccc([C@@H](O)CN3CCC(NC(=O)c4nc(Cl)c(Cl)c(N)c4Cl)CC3)c2c1 [TCMDC-140771],4.246%
10,Cc1nc(N)nc(N)c1OCc1cccc2ccccc12 [TCMDC-131357],-0.5645%
11,CCN1CCCC1CNC(=O)c1cc2c(-c3ccc(Cl)cc3)nn(C)c2s1 (centres unmarked) [TCMDC-123579],67.12%
12,CC1CN(c2cnn(Cc3ccc(NC(=O)Nc4cccc(C(F)(F)F)c4)cc3)c(=O)c2Cl)CC(C)N1 (stereo not drawn) [TCMDC-141938],-19.52%
13,COc1cc2nc(N3CCC(CNC(=O)c4ccc(-c5ccc(C(=O)N(C)C)cc5)c(OCCO)c4)CC3)nc(N)c2cc1OC [TCMDC-138742],39.21%
14,Cn1c(CN2CCC(N3CCc4cc(NC(=O)c5ccco5)ccc43)C2)cc2ccccc21 (stereo not drawn) [TCMDC-135073],32.96%
15,O=C(CCn1cncn1)N1CCCC(c2[nH]c3ccccc3c2-c2ccncc2)C1 (centres unmarked) [TCMDC-125377],-42.34%
16,CCc1ccc(NC(=O)c2ccc(CN3CCCN(Cc4cccs4)CC3)cc2)cc1 [TCMDC-136447],-19.53%
17,CC1(C)N=C(N)N=C(N)N1OCc1cccs1 [TCMDC-131654],20.54%
18,CC(=O)Nc1cc(C(=O)Nc2cccc(-c3cccc(-c4nc5ccc(C(F)(F)F)cc5[nH]4)c3)c2)ccc1C [TCMDC-137039],68.75%
19,Nc1nccc2ccc(-c3ccsc3)cc12 [TCMDC-133431],53.31%
20,CN(C)c1ccc(-c2ccc(C(=O)NC3CCN(Cc4ccccc4F)CC3)s2)cc1 [TCMDC-134368],-72.91%
21,COc1ccc(CN2CCN(CCCCNC(=O)c3ccc(NC(=O)c4ccc(Cl)cc4)cc3)CC2)c(OC)c1 [TCMDC-138280],2.758%
22,O=C(Nc1ccc(Cl)cc1C(=O)Nc1ccncc1)c1ccc(Cl)cc1Cl [TCMDC-125853],59.79%

row,Structure (SMILES),% Inhibition
1,Cc1cc(NC(=O)c2coc3cc(F)c(N4CC(C)N(C)C(C)C4)cc23)cnc1-c1ccc(C#N)cc1 (centres unmarked) [TCMDC-141403],-2.152%
2,COc1ccc(-c2nc3c4cc(I)ccc4c4ccccc4c3[nH]2)cc1 [TCMDC-124198],-15.52%
3,O=C(c1c(-c2[nH]c3ccccc3c2C(=O)C(F)(F)F)[nH]c2ccccc12)C(F)(F)F [TCMDC-125831],0.8709%
4,N#Cc1ccc2c(c1)CCN(CCC1CCC(NC(=O)c3cc4cccc([N+](=O)[O-])c4[nH]3)CC1)C2 (stereo not drawn) [TCMDC-139188],23.84%
5,Cc1cc(C2CCN(CCCCNC(=O)c3ccc(NC(=O)c4ccc(Cl)cc4)cc3)CC2)c(C)cc1OCc1nccn1C [TCMDC-138326],1.081%
6,Cn1nccc1C(=O)NCCNCc1cccc(-c2ccc(-c3nc4cc(C(F)(F)F)ccc4[nH]3)s2)c1.O=C(O)C(F)(F)F [TCMDC-133010],8.568%
7,CCOc1cc(Br)c(C(C)NC(=O)c2cccc(OC)c2)cc1OCC (centres unmarked) [TCMDC-123742],47.1%
8,CCCCCC(C)C(C)c1cc(O)c2c(c1)OC(C)(C)CC2(O)c1ccnn1C (centres unmarked) [TCMDC-131795],-1.098%
9,COc1ccccc1N1CCN(CCCCNC(=O)c2ccc(NC(=O)c3cc(Cl)cc(Cl)c3)cc2)CC1 [TCMDC-138236],3.866%
10,O=C(Nc1cccc(C(F)(F)F)c1)c1cccc(S(=O)(=O)NCC2CCCN(CC3CCCCC3)C2)c1 (centres unmarked) [TCMDC-132770],87.2%
11,COc1ccc(Nc2nccc(NCC(O)c3cccc(C(F)(F)F)c3)n2)cc1 (centres unmarked) [TCMDC-136585],-13.64%
12,COCCN1CCN(Cc2ccc(-c3ccc(-c4nc5ccc(F)cc5[nH]4)cc3)cc2)CC1 [TCMDC-133022],-25.91%
13,Fc1ccc(COc2ccc(Nc3ncnc4ccc(I)cc34)cc2Cl)cc1 [TCMDC-138628],-1.956%
14,Fc1cc(Cl)ccc1Nc1ccnc2cc(-c3ccc(CNCCN4CCOCC4)o3)ccc12 [TCMDC-138397],-18.32%
15,CC(C)C[C@@H](/C=N/N1CC(=O)NC1=O)NC(=O)[C@H](CC(C)C)NC(=O)c1ccc(OCCN2CCOCC2)cc1 [TCMDC-136200],6.414%
16,N#Cc1cccc(NC(=O)NC2CCN(CCCCCNC(=O)/C=C/c3ccc(Cl)c(Cl)c3)CC2)c1 [TCMDC-135706],-58.78%
17,COc1ccccc1CCNc1nc(C)cc(NCCC(=O)NCCOc2ccccc2)n1 [TCMDC-134799],41.79%
18,O=C(c1ccc(-c2ccc(-c3nc4ccccc4[nH]3)s2)cc1)N1CCCCC1CN1CCC(O)C1 (centres unmarked) [TCMDC-132341],-18.79%
19,Cc1cc2nc(-c3ccc(C(=O)NC4CCN(Cc5ccccc5)CC4)s3)[nH]c2cc1C [TCMDC-140513],1.433%
20,Cc1nc(Nc2ccncc2)cc(-c2ccncc2)n1 [TCMDC-124589],-12.99%
21,CCCCNCCOc1ccc(-c2nc(-c3ccccc3)c(-c3ccccc3)[nH]2)cc1 [TCMDC-138053],74.26%
22,S=C(NCC1CCCCC1)NC1CCC(CN2CCC(c3c[nH]c4ccccc34)CC2)CC1 (centres unmarked) [TCMDC-140181],104.2%

row,Structure (SMILES),% Inhibition
1,COc1cc2nc(N(C)CC3COc4ccccc4O3)nc(N)c2cc1OC.Cl (centres unmarked) [TCMDC-131889],-22.31%
2,Cc1ccc(S(=O)(=O)N2CCCN(C(=O)c3cc(-c4ccccc4)n[nH]3)CC2)cc1 [TCMDC-125243],32.96%
3,COc1cc2nc(N3CCC(CNC(=O)c4ccc(-c5ccc(C(F)(F)F)cc5)cc4)CC3)nc(N)c2cc1OC [TCMDC-138716],114.6%
4,Cc1ccc(O)cc1Nc1ccnc2cc(-c3ccc(CN4CCCCC4)o3)ccc12 [TCMDC-138384],25.1%
5,O=C(NCCNc1ccnc2cc(Cl)ccc12)c1ccccc1F [TCMDC-125232],-18.32%
6,COc1cc(Nc2nccn3c(-c4ccsc4)cnc23)cc(OC)c1OC [TCMDC-134382],37.58%
7,COc1cc2nc(NCCC(C)C)n3nc(-c4ccccc4)nc3c2cc1OC [TCMDC-124451],-18.82%
8,O=S(=O)(Nc1cccc(CCN2CCCCC2CCN2CCCC2)c1)c1ccc2ccccc2c1 (stereo not drawn) [TCMDC-134091],64.43%
9,CS(=O)(=O)CCNCc1cccc(-c2cc3nccc(Nc4ccc(Oc5ccccc5)cc4)c3cc2Cl)c1 [TCMDC-138462],-8.797%
10,CC(=O)c1ccc(N2CCN(C(=O)Nc3ccc(Cl)cc3)CC2)cc1 [TCMDC-125821],-3.219%
11,OCC1CCN(Cc2ccc(-c3ccc(-c4nc5ccccc5[nH]4)cc3)cc2)CC1 [TCMDC-133927],-51.35%
12,CCCN1CCN(c2cc(NCC)c3c4c(onc24)-c2ccccc2C3=O)CC1 [TCMDC-123898],-28.72%
13,CC(=O)Nc1nnc(SCc2c(C)cc(C(C)(C)C)cc2C)s1 [TCMDC-125446],0.04812%
14,O=C(NC1CCN(Cc2ccccc2)CC1)c1ccc(-c2nc3cc4ccccc4cc3[nH]2)s1 [TCMDC-140122],18.76%
15,O=C(C=Cc1ccc(Cl)c(Cl)c1)NCCCCCN1CCC(CCCNS(=O)(=O)c2ccc(F)cc2)CC1 [TCMDC-139589],110.7%
16,COc1ccc(CCn2c(=N)c(C(=O)NCc3ccc(C)cc3)cc3c(=O)n4ccccc4nc32)cc1 [TCMDC-124475],27.16%
17,COc1ccc(CNc2nc(Nc3cccc(C#N)c3)nc(Nc3cccc(C#N)c3)n2)cc1Cl [TCMDC-138547],52.56%
18,CCN(CC)CCNc1ccnc2ccc3ccccc3c12 [TCMDC-131800],5.083%
19,COc1ccc(Nc2nc(NCc3cccc(NS(C)(=O)=O)c3)cc(-c3ccc(OC)cc3)n2)cc1 [TCMDC-133457],-11.45%
20,COc1ccc(-c2ccccc2OCCCNc2nc(NCCc3ccc(O)cc3)nc(N3CCNCC3)n2)cc1 [TCMDC-134136],51.13%
21,O=C(NC1CCN(Cc2ccccc2)CC1)c1ccc(-c2nc3cc(Cl)c(F)cc3[nH]2)s1 [TCMDC-140100],2.226%
